# TRb-SRC2 inh: TRbeta-SRC2 interaction inhibition; Potency, µM (titrated, usually from 106 µM), for inactives: at the highest dose activity change, negative = inhibition, usual class: inhibitors; hit rate 0.065% among 280,000; TRbeta-SRC2 peptide binding, fluorescence polarization; receptor liganded with 1 µM T3;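 note: plate controls were bound peptide for no effect and peptide without receptor for full effect; nearly all actives have a fitted effect of over 50% in size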
# Target sequence (P10828 whole entry, looked up): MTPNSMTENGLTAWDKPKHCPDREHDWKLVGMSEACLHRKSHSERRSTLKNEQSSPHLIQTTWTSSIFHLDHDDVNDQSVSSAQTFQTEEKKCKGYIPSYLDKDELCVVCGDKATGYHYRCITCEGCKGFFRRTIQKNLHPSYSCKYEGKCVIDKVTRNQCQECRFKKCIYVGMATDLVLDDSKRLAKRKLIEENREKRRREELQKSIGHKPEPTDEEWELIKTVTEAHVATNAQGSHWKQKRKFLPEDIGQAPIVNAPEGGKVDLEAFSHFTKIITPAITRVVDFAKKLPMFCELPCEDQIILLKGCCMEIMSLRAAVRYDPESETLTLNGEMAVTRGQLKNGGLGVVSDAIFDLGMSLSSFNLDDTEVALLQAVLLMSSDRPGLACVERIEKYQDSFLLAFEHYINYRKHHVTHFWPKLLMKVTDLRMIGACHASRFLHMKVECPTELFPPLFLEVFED
#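 Binding of a 20-amino-acid Texas Red SRC2 peptide (20 nM) to TRb ligand-binding domain (0.6 uM) with agonist T3 at 1 uM was followed by fluorescence polarization after a 5 hr room-temperature incubation.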
# Tau fluor cs: counter-screen for tau fibril formation inhibitors; tau K18 P301L Alexa594 fluorescence, heparin fibrillization; Potency, µM (highest dose often 57.7 µM), without a hit: top-dose activity change, negative = decrease; AID 1463; hit rate 0.93% among 280,000; note: nearly all actives have a fitted effect of over 55% in size
#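 Human K18 P301L tau (15 uM unlabeled plus 0.24 uM Alexa 594-labeled, final) in 100 mM sodium acetate pH 7 was mixed with compound and 20 uM heparin and incubated 6 hr at 37 C.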
# TexasRed fluor: Texas Red fluorescence interference in TRb-SRC2 counter-screen. hit rate 0.29% among 280,000. Potency, µM (doses to about 106 µM), for inactives: top-dose fluorescence change, negative = quenching. TRb/SRC2 Texas Red total fluorescence interference; active = well fitted curve in either direction with a large enough effect; inconclusive = small, poorly fitted or top-dose-only effect
#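 Human TRb ligand-binding domain at 0.6 uM with 20 nM Texas Red SRC2 peptide in Tris buffer containing 1 uM T3 and 5% DMSO, incubated with compound 5 h at ambient temperature. Total fluorescence (555/632 nm) calculated as parallel + 2 × perpendicular.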
# Tau fibril ThT: blocks human tau fibril formation measured by thioflavin T; P10636; recombinant tau K18 P301L, heparin-induced fibrillization, ThT fluorescence; Potency, µM (titrated, usually from 57.4 µM), without a hit: top-dose activity, negative = inhibition, actives largely listed as inhibitors; hit rate 2.1% among 270,000; AID 1460; note: nearly all actives have a fitted effect of over 55% in size
# Target sequence (P10636 561-689 P618L limits assumed): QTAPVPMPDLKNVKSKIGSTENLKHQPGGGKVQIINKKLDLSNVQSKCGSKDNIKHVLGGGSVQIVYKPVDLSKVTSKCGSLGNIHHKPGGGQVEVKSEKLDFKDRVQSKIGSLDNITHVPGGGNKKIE
#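 Using a mix of unlabeled (15 uM) and Alexa 594-labeled (0.24 uM) tau K18 P301L, heparin-triggered fibrillization over 6 hr at 37 C was scored by ThT fluorescence.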
# Tau fibril FP: tau fibrillization inhibition (FP) | P10636 | K18 P301L tau heparin fibrillization, Alexa594 FP, 6 h | Potency, µM (highest dose often 57.7 µM), for the others: at the highest dose activity, negative = inhibition, usual class: inhibitors | hit rate 0.39% among 280,000 | AID 1468; note: nearly all actives have a fitted effect of over 55% in size
#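 Recombinant K18 P301L […], labeled with Alexa 594 at 0.24 uM over 15 uM unlabeled; heparin inducer 20 uM final; 37 C, 6 hr; FP endpoint.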
# * = called active by the depositor; ? = inconclusive; . = no result given; [ ] = remark or other dose. Shown are actives, neighbours in structure and some others; about 3% of the full set was active somewhere. Unless noted, calls come from the whole dose curve; as a rule, active = well fitted curve in the direction sought with a large enough effect; inconclusive = small, poorly fitted or top-dose-only effect, or another doubt; inactive = no such curve, though single readings can be large; an effect the other way counts as inactive or inconclusive. Unless noted, % is set by controls: 0 for no effect and ±100 for the full control effect; potency is the fitted concentration of half-maximal effect.
SMILES,TRb-SRC2 inh,Tau fluor cs,TexasRed fluor,Tau fibril ThT,Tau fibril FP
Oc1ccc(Br)cc1-c1nc2cnccn2c1NC1CCCCC1,-4%,14µM*[quencher],2%,?,?
Cc1ccccc1N1C(S)=C(C#N)C(=O)NC1c1ccco1 (configuration not stated),3%,-22%,2%,25µM*,?
COc1cccc(/C=N/Nc2cc(Cl)nc(C)n2)c1O,3%,-18%,-7%,?,2%
COc1ccc(-c2coc3cc(O)ccc3c2=O)c(O)c1O,5%,13µM*[quencher],-9%,10µM*,16µM*
Cc1ccc(S(=O)(=O)c2cnc(SCC(=O)Nc3ccc4c(c3)OCCO4)[nH]c2=O)cc1,-5%,-8%,2%,-16%,7%
CC(C)(C)c1ccc(C(=O)OC/C(O)=C(\C#N)c2nc3ccccc3s2)cc1,-3%,-29%,-7%,?,8%
Cc1cccc(Nc2nc(-c3ccc4c(c3)OCCO4)cs2)c1,-1%,13µM*[quencher],-4%,7.1µM*,4%
CN(C)c1ccc(CN(CC2CCCO2)C(=O)c2ccc(Br)cc2)cc1 (configuration not stated),1%,-15%,-1%,-12%,-3%
CC(C)Nc1nnc(SCC(=O)Nc2ccc3c(c2)C(=O)c2ccccc2C3=O)s1,3%,13µM*[quencher],-9%,10µM*,14%
O=C(N=Nc1c(O)[nH]c2ccccc12)c1cccs1,1%,-26%,-15%,10µM*,-14%
CC1=NN(C(N)=S)C(=O)C1N=Nc1ccc(C)cc1C (configuration not stated),2%,?,-4%,3.2µM*,1%
Cc1cccc(NC(=O)COc2ccc(/C=C\c3[nH]c(=O)[nH]c(=O)c3[N+](=O)[O-])cc2)c1,1%,0%,0%,10µM*,-6%
Cc1ccc(CNc2ccc(Cl)cc2[N+](=O)[O-])cc1,3%,-25%,2%,?,-3%
O=C(CN1C(=O)CSc2ccc(S(=O)(=O)N3CCCC3)cc21)NCc1ccc(Cl)cc1,-9%,-29%,-2%,-9%,-5%
Fc1ccc2[nH]c3c(c2c1)CN(C(=S)NCc1ccccc1)CC3,-8%,16µM*[quencher],-4%,?,?
Fc1ccc(-c2nn(-c3ccc(Cl)cc3)c3c2cnc2ccc(F)cc23)cc1,0%,1%,2%,2%,-4%
CCc1ccccc1N1CSC2=C(C#N)C(c3cc(OC)c(OC)cc3OC)CC(=O)N2C1 (configuration not stated),-3%,-26%,-6%,28µM*,?
COC(=O)NC(c1ccco1)C(C(C)=O)C(=O)OC (configuration not stated),4%[11.2 µM],-13%[11.6 µM],-5%[11.2 µM],?,-4%[11.6 µM]
CC(C)(C)C1CC=C2C(C#N)=C(N)C(C#N)(C#N)C(c3cccs3)C2C1 (configuration not stated),-16%,-25%,-3%,?,?
O=C(N/N=C/c1c[nH]c2ccccc12)c1cc(-c2ccccc2)n[nH]1,6%[53 µM],25µM*[quencher],-7%[53 µM],?,15%
Cc1cccc(OCCNc2cc(N3CCN(CCO)CC3)ccc2[N+](=O)[O-])c1,-1%,?,-4%,28µM*,-10%
CCOC(=O)c1c(N)sc(N)c1C(=O)OCC,1%,?,-3%,14µM*,?
COc1ccccc1CC(=O)Nc1ccc2nc(Nc3cccc(C(F)(F)F)c3)cc(C)c2c1,9%,6.3µM*[quencher],-1%,-13%,-7%
Cc1ccc(-n2c(=O)c3c4c(sc3n(CC(=O)C(C)(C)C)c2=O)CCCCC4)cc1C,4%,-8%,-12%,-2%,-12%
CCn1c(O)c(/C=C2\C=NN=C2c2ccccc2)sc1=S,-2%,?,-2%,.,?
SMILES,TRb-SRC2 inh,Tau fluor cs,TexasRed fluor,Tau fibril ThT,Tau fibril FP
Cc1ccc(N=Nc2c(O)c3ccccc3[nH]c2=O)c(S(=O)(=O)N(C)C)c1,-13%,-14%,-1%,?,9%
COC(=O)c1ccc(/C=C(\C#N)c2nc3ccccc3s2)cc1,-2%,?,-1%,7.9µM*,-4%
Cc1ccc(-c2cc(C3C4C=CCCC4(C)C(=O)N3Cc3ccccc3)ccc2F)cc1 (configuration not stated),0%,.,-1%,.,.
COc1cccc(NC(=O)Cc2ccccc2)c1,0%,-6%,-6%,-13%,3%
Cc1ccc(S(=O)(=O)C2CS(=O)(=O)CC2O)cc1 (configuration not stated),-10%,6%,-4%,6%,7%
O=C(O)c1cccc(N2C(=O)/C(=C/c3ccc([N+](=O)[O-])cc3)C=C2c2ccccc2)c1,-7%,?,-5%,6.3µM*,-9%
CCOc1ccc2nc3cc(N)ccc3c(N)c2c1,-2%,13µM*[quencher],?,7.1µM*,?
Cc1ccc(S(=O)(=O)NC2=C(N3CCN(c4ccccc4F)CC3)C(=O)c3ccccc3C2=O)cc1,-7%,?,-2%,16µM*,4%
CC1CCC(C(C)C)C(OC(=O)COC(=O)c2ccc(=O)[nH]c2)C1 (configuration not stated),-10%,-15%,-4%,-13%,2%
O=C1CN(C(=O)COc2ccc(Cl)cc2)C(c2ccc(F)cc2)c2cc(Cl)ccc2N1 (configuration not stated),-1%,-21%,-1%,?,-4%
CC1CN(C(=O)N2CCC(C(=O)NC3CCCCCC3)CC2)c2cc(Cl)ccc2O1 (configuration not stated),-3%,?,1%,20µM*,?
CCC(C)(C)C(=O)Nc1cc([N+](=O)[O-])ccc1F,-22%[53 µM],-4%,0.1µM*[quencher],-3%,5%
O=C(Nc1cc(Sc2nc3ccccc3s2)cc([N+](=O)[O-])c1)c1ccccc1,3%,4µM*[quencher],-18%,0%,5%
CCOc1ccc(-c2nn(CC(=O)NC3CCCC3)c3c2cnc2ccc(C)cc23)cc1,6%,-4%,-5%,-2%,-12%
O=C(Nc1ccc(Cl)cc1Cl)NC1CCCC1,-12%,2%,-3%,4%,8%
COc1ccc(N2CCN(S(=O)(=O)c3ccc4c(c3)CCCN4C(C)=O)CC2)cc1,1%,-10%,1%,2%,-4%
C=C(C(=O)OCC)C(=O)c1ccccc1,1%,-3%,-3%,0%,?
OCC1O[C@H](O)C(Cl)C(O)C1O (some centres not stated),-5%,-4%,-4%,-5%,-1%
CSCC[C@H](NC(=O)c1ccc(NC[C@@H](N)CS)cc1-c1ccccc1)C(=O)O,6%,.,-2%,.,.
